# Data reported in PubChem BioAssay (NCATS).
# Results filed as inconclusive are left out. Values without a mark were called inactive. Calls follow the shape of the dose curve; as a rule, active = well fitted inhibition curve with a large enough effect; inconclusive = small, poorly fitted or top-dose-only effect, or effect the other way; inactive = flat fitted curve, though single readings scatter.
# Biological target: ATP-dependent 6-phosphofructokinase (Trypanosoma brucei brucei) (UniProt O15648)
# Sequence (O15648 whole entry, looked up): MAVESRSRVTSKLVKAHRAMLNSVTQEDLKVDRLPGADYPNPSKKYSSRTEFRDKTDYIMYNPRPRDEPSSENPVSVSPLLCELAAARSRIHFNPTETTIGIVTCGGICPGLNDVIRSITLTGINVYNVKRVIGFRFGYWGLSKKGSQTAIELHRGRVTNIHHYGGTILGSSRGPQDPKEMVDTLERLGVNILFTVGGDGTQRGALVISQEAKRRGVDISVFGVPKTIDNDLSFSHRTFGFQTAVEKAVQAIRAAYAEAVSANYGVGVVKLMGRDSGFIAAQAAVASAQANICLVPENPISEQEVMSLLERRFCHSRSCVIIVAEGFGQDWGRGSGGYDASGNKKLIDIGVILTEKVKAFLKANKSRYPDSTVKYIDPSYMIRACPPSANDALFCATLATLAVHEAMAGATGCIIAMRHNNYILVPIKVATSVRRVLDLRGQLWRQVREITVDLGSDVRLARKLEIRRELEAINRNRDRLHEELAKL
# Experiment: qHTS Assay to Find Inhibitors of T. brucei phosphofructokinase: hit validation (AID 492961);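 also: luminescence reports ADP formed as PFK phosphorylates fructose-6-phosphate with ATP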
# Conditions: T. brucei PFK, ADP-Glo luminescence; series mostly up to 51.4 µM; activity change, negative = inhibition: at the top concentration
# Excerpt: NIH Molecular Libraries Probe Production Network [MLPCN] NIH Chemical Genomics Center [NCGC] Grant: 1 R03 MH092153-01 PI Name: Malcolm Walkinshaw, University of Edinburgh NCGC Assay Overview: Various species of the protozoan family Trypanosomatidae are responsible for a range of serious human diseases in tropical and subtropical areas of the world. […] Many of the disorders caused by trypanosomatids are fatal if left untreated, but most currently used drugs are inefficient and toxic. […] Oxidative metabolism involving the mitochondrial tricarboxylic acid cycle and oxidative phosphorylation are repressed in these parasites, and recent RNA interference (RNAi) experiments have shown that even partial depletion of certain individual glycolytic enzymes can lead to the death of cultured parasites. One such glycolytic enzyme, phosphofructokinase (PFK), catalyzes the formation of fructose-1,6-bisphosphate (F1,6BP) and ADP from fructose-6-phosphate (F6P) and ATP, and in many metabolic circumstances makes an important contribution to the control of flux through the glycolytic pathway. As a specific glycolytic target, PFK is particularly attractive as it catalyzes the first irreversible step in glycolysis, and structural and kinetic studies have shown very substantial and essential differences from corresponding host enzymes, allowing for the discovery of parasite-selective inhibitors. The goal of this screen is to find small-molecule inhibitors of T. brucei PFK using a biochemical assay that measures PFK activity as a function of ADP production. A luminescence-based assay for T. brucei PFK activity has been developed which uses luciferase to detect production of ADP. Traditional luciferase-based nucleotide detection reagents rely on ATP production as a direct substrate for the luciferase reaction; however, PFK catalyzes the transfer of a phosphate from ATP to F6P, resulting in the net depletion of ATP. To directly measure the ADP product of the PFK reaction, we used the ADP-Glo detection kit (Promega), which utilizes two separate reactions to 1) deplete all remaining uncatalyzed ATP and 2) convert all remaining ADP to ATP, which is then detected through a traditional luciferase-coupled reaction. Compounds were screened as a concentration-titration series that ranged from 57 uM to 0.7 nM.
# NCGC Assay Protocol Summary: Substrate buffer was dispensed into white, solid 1536-well plates at 3uL/well in 0.1M triethanolamine (TEA) buffer, pH 8.0, containing final concentrations of 5 mM MgCl2, 0.01% Tween20, 0.5 mM fructose-6-phosphate (F6P) and 0.1mM ATP. Then, 23 nL of compounds or DMSO were delivered to each well using a pin tool. One uL T. brucei PFK (0.1M TEA, 0.01% Tween20, 0.1% bovine serum albumin (BSA) and 1.25nM PFK, final concentrations) was then dispensed, and plates were incubated at room temperature for 45 min. The luminescent detection reagent, ADP-Glo (Promega), was then added in two steps: the first reagent, ADP-Glo (which converts remaining uncatalyzed ATP), was added at 2.5uL/well and incubated for ten minutes at room temperature, and the second component, Kinase Detection reagent (which converts ADP to ATP as a substrate for luciferase-based luminescence), was added immediately after at 5uL/well, followed by one final ten minute room temperature incubation. The plates were measured on a ViewLux plate reader for luminescent signal using a clear filter with a one second exposure. The %Activity was determined from the corrected luminescence values. As no specific T. brucei PFK inhibitors have been identified in the literature, 1x (1.25nM) and 0x PFK enzyme controls (untreated) were included to normalize %Activity of identified inhibitors; 0x enzyme values corresponded to 100%Activity (full inhibition), while 1x PFK enzyme values were used to normalize 0%Activity (no inhibition). Concentration-response curves were fitted to the signals arising from the resulting luminescence. […]
row,Compound,"activity change, negative = inhibition"
1,C#CCN(C)CCCOc1ccc(Cl)cc1Cl,-3.92%
2,CC(=O)[C@]1(O)Cc2c(O)c3c(c(O)c2[C@@H](O[C@H]2C[C@H](N)[C@H](O)[C@H](C)O2)C1)C(=O)c1ccccc1C3=O,17.7%
3,CCn1nc(C(=O)O)c(=O)c2cc3c(cc21)OCO3,-11.9% [at 24.3 µM]
4,O=C(O)CN(CCOCCOCCN(CC(=O)O)CC(=O)O)CC(=O)O,-1.91%
5,CCCCNc1ccc(C(=O)OCCN(C)C)cc1,1.01% [at 24.3 µM]
6,CC[N+](C)(C)c1cccc(O)c1,6.54% [at 24.3 µM]
7,CN1CCN(C2=Nc3ccccc3Oc3ccc(Cl)cc32)CC1,3.32% [at 24.3 µM]
8,CCN(CC)CCNC(=O)c1ccc(NC(C)=O)cc1,-2.53%
9,CN(C)CCOC(=O)COc1ccc(Cl)cc1,3.67% [at 24.3 µM]
10,CC(C)[N+](C)(CCOC(=O)C1c2ccccc2Oc2ccccc21)C(C)C,-1.1%
11,CCCC(C(=O)OCCN(CC)CC)(c1ccccc1)c1ccccc1,0.451%
12,CC(=O)[C@@]1(O)CC[C@H]2[C@@H]3CCC4=CC(=O)CC[C@]4(C)[C@H]3CC[C@@]21C,-3.52%
13,COC(=O)[C@@H](N)Cc1ccc(O)c(O)c1,14.9%
14,CC1=C(C)C(=O)C(CCCCC#CCCCC#CCO)=C(C)C1=O,-0.744%
15,CCCOc1ccccc1-c1nc2n[nH]nc2c(=O)[nH]1,0%
16,CN(C)CCCN1c2ccccc2Sc2ccc(C(F)(F)F)cc21,8.81%
17,CC(=O)Oc1cc(C(C)C)c(OCCN(C)C)cc1C,-3.92% [at 24.3 µM]
18,COC(=O)[C@H]1[C@H]2C[C@@H]3c4[nH]c5cc(OC)ccc5c4CCN3C[C@H]2C[C@@H](OC(=O)c2cc(OC)c(OC)c(OC)c2)[C@@H]1OC,0%
19,NCCCNCCSP(=O)(O)O,2.41%
20,Cc1nc2sccn2c(=O)c1CCN1CCC(=C(c2ccc(F)cc2)c2ccc(F)cc2)CC1,16.3%

row,Compound,"activity change, negative = inhibition"
1,CNCCCN1c2ccccc2CCc2ccccc21,-1.91% [at 24.3 µM]
2,FC(F)(F)c1ccccc1-n1ccnc1,1.63%
3,COC(=O)C1=C(C)NC(C)=C(C(=O)OC(C)(C)CN(C)CCC(c2ccccc2)c2ccccc2)C1c1cccc([N+](=O)[O-])c1 (stereo not given),3.21%
4,CCCCOCCOCCOCc1cc2c(cc1CCC)OCO2,1.08%
5,CN(C)C(=O)Oc1ccc[n+](C)c1,0%
6,CCOC(=O)C1=C(C)NC(C)=C(C(=O)OC)C1c1cccc(Cl)c1Cl (stereo not given),-3.48%
7,CC(=O)OCC1=C(C(=O)O)N2C(=O)[C@@H](NC(=O)Cc3cccs3)[C@H]2SC1,1.22%
8,CCN1CCC[C@H]1CNC(=O)c1c(O)c(Cl)cc(Cl)c1OC,0.0972%
9,NC(=O)c1cn(Cc2c(F)cccc2F)nn1,-1.94%
10,Cc1nnc(SCC2=C(C(=O)O)N3C(=O)[C@@H](NC(=O)Cn4cnnn4)[C@H]3SC2)s1,-0.672%
11,NC(=Nc1ccccc1)Nc1ccccc1,4.86%
12,Cc1ccc(=O)n(-c2ccccc2)c1,2.03%
13,CCO/C([O-])=N/c1c[n+](N2CCOCC2)no1,-0.95% [at 24.3 µM]
14,C[N+](C)(C)CCCCCCCCCC[N+](C)(C)C,1.99%
15,NC(=O)c1ncn([C@@H]2O[C@H](CO)[C@@H](O)[C@H]2O)c1O,-1.13%
16,NC1=NCC2c3ccccc3Cc3ccccc3N12 (stereo not given),-0.0748%
17,COc1cc2c(cc1OC)-c1cc(=Nc3c(C)cc(C)cc3C)n(C)c(=O)n1CC2,-0.712%
18,COc1ccc([C@@H]2Sc3ccccc3N(CCN(C)C)C(=O)[C@@H]2OC(C)=O)cc1,-0.312%
19,C[N+](C)(C)CCOC(N)=O,5.92%
20,CN(C)CC[C@@H](c1ccc(Br)cc1)c1ccccn1,-5.23%
